Experimental data published in PubChem BioAssay (Tox21).
Records with an inconclusive call do not appear. Where a call stands in place of a potency, no number is given. Activity calls are given as the source filed them. Calls come from the whole dose curve.

Test: p53 small molecule agonists, cell-based qHTS assay with human liver microsomes (AID 1963577);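 note: p53 response element beta-lactamase reporter cells with liver microsomes plus NADPH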
Settings: HCT-116 p53RE-bla with human liver microsomes, ratio, 16 h; series mostly up to 66 µM
Procedure, shortened: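 In this qHTS, p53 response-element beta-lactamase cells receive test compound together with a microsome/NADPH activating system (0.5 mg/mL final each) and are incubated 16 h at 37 C before LiveBLAzer fluorescence detection.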

SMILES	Potency
CO[C@@H]1[C@@H](OC)[C@H](C)[C@@](O)(CC(=O)O)O[C@H]1[C@H](C)[C@H]1O[C@@]2(CC[C@@](C)([C@H]3CC[C@@](C)([C@@H]4O[C@@H]([C@H]5O[C@](C)(O)[C@H](C)C[C@@H]5C)C[C@@H]4OC4C[C@H](OC)[C@@H](OC)[C@H](C)O4)O3)O2)C[C@H](O)[C@H]1C (stereo partly specified)	inactive
O=Cc1ccc(O)c(O)c1O	inactive
c1ccc2sc(SN3CCOCC3)nc2c1	inactive
O=C(O)Cc1ccc(Cl)cc1Cl	inactive
Cc1ccc([N+](=O)[O-])c(N)c1	inactive
CCN(CC)c1ccc2c(-c3ccccc3C(=O)O)c3ccc(=[N+](CC)CC)cc-3oc2c1	inactive
CCCCCCCCCC(C)C=O (stereo unspecified)	inactive
CCC(Cl)CCC(Cl)C(Cl)CC(Cl)C(Cl)C(Cl)CCl (stereo unspecified)	inactive
CCOc1ccc(NC(C)=O)cc1N	inactive
OC[C@H]1O[C@@H](OCCc2ccc(O)cc2)[C@H](O)[C@@H](O)[C@@H]1O	inactive
CCc1ccc2c(c1)C(=O)c1ccccc1C2=O	inactive
CC(C)c1cccc(C(C)C)c1NC(=O)NS(=O)(=O)c1cc(C(C)(C)O)co1	inactive
[Cl][Au]([Cl])[Cl]	inactive
CCc1oc2ccccc2c1C(=O)c1cc(I)c(O)c(I)c1	inactive
C=C[Si]1(C)O[Si](C)(C=C)O[Si](C)(C=C)O[Si](C)(C=C)O1 (stereo unspecified)	inactive
CC1=CCC(C(C)C)C=C1 (stereo unspecified)	inactive
Oc1ccc(N=Nc2ccccc2)cc1	inactive
Cc1ccc(Cl)cc1N	inactive
Oc1ccc(Cc2ccccc2)cc1	inactive
Cc1cc(-c2ccc(N=Nc3cc(S(=O)(=O)O)c4ccccc4c3N)c(C)c2)ccc1N=Nc1cc(S(=O)(=O)O)c2ccccc2c1N	inactive

SMILES	Potency
CC[C@]12CCCN3CCc4c(n(c5ccccc45)C(=O)C1)[C@@H]32	inactive
c1ccc2occc2c1	inactive
C=CCCCCCC	inactive
COC(=O)/C=C(\C)CCC=C(C)C	inactive
CCN(CCC#N)c1ccc(N=Nc2c(Cl)cc([N+](=O)[O-])cc2Cl)cc1	inactive
CCCCCC[C@@H](O)C/C=C\CCCCCCCC(=O)OC	inactive
N=C(N)N	inactive
NCCN1CCOCC1	inactive
O=C(c1ccccc1)c1cc(Cl)ccc1O	inactive
O=C(O)C(=O)Cc1ccccc1	inactive
NCCc1cnc[nH]1	inactive
CC/C=C1/OC(=O)c2ccccc21	inactive
O=C1c2ccccc2C(=O)c2c(Cl)cccc21	inactive
COC(=O)CCCCCCCC(=O)OC	inactive
OCCN1CCN(CCO)CC1	inactive
CC/C=C\CCCCCO	inactive
O=C(NOCC1CC1)c1ccc(F)c(F)c1Nc1ccc(I)cc1Cl	inactive
c1ccc(-c2nc3ccccc3[nH]2)cc1	inactive
CC(=O)Nc1cccc(N)c1	inactive
COc1ccc(C2CNC(=O)C2)cc1OC1CCCC1 (stereo unspecified)	inactive

Test: p53 small molecule agonists, cell-based qHTS assay with rat liver microsomes (AID 1963578)
Settings: HCT-116 p53RE-bla, beta-lactamase ratio, 16 h; series mostly up to 66 µM
Procedure, shortened: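 Agonist mode in p53RE-bla reporter cells, with compounds co-incubated 16 h at 37 C alongside 0.5 mg/mL rat liver microsomes and 0.5 mg/mL NADPH (final), followed by a 2 h LiveBLAzer detection step.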

SMILES	Potency
CO[C@@H]1[C@@H](OC)[C@H](C)[C@@](O)(CC(=O)O)O[C@H]1[C@H](C)[C@H]1O[C@@]2(CC[C@@](C)([C@H]3CC[C@@](C)([C@@H]4O[C@@H]([C@H]5O[C@](C)(O)[C@H](C)C[C@@H]5C)C[C@@H]4OC4C[C@H](OC)[C@@H](OC)[C@H](C)O4)O3)O2)C[C@H](O)[C@H]1C (stereo partly specified)	inactive
O=Cc1ccc(O)c(O)c1O	inactive
c1ccc2sc(SN3CCOCC3)nc2c1	inactive
O=C(O)Cc1ccc(Cl)cc1Cl	inactive
Cc1ccc([N+](=O)[O-])c(N)c1	inactive
CCN(CC)c1ccc2c(-c3ccccc3C(=O)O)c3ccc(=[N+](CC)CC)cc-3oc2c1	inactive
CCCCCCCCCC(C)C=O (stereo unspecified)	inactive
CCC(Cl)CCC(Cl)C(Cl)CC(Cl)C(Cl)C(Cl)CCl (stereo unspecified)	inactive
CCOc1ccc(NC(C)=O)cc1N	inactive
OC[C@H]1O[C@@H](OCCc2ccc(O)cc2)[C@H](O)[C@@H](O)[C@@H]1O	inactive
CCc1ccc2c(c1)C(=O)c1ccccc1C2=O	inactive
CC(C)c1cccc(C(C)C)c1NC(=O)NS(=O)(=O)c1cc(C(C)(C)O)co1	inactive
[Cl][Au]([Cl])[Cl]	inactive
CCc1oc2ccccc2c1C(=O)c1cc(I)c(O)c(I)c1	inactive
C=C[Si]1(C)O[Si](C)(C=C)O[Si](C)(C=C)O[Si](C)(C=C)O1 (stereo unspecified)	inactive
Oc1ccc(N=Nc2ccccc2)cc1	inactive
Oc1ccc(Cc2ccccc2)cc1	inactive
Cc1cc(-c2ccc(N=Nc3cc(S(=O)(=O)O)c4ccccc4c3N)c(C)c2)ccc1N=Nc1cc(S(=O)(=O)O)c2ccccc2c1N	inactive

SMILES	Potency
CC[C@]12CCCN3CCc4c(n(c5ccccc45)C(=O)C1)[C@@H]32	inactive
c1ccc2occc2c1	inactive
C=CCCCCCC	inactive
CCCCCC[C@@H](O)C/C=C\CCCCCCCC(=O)OC	inactive
N=C(N)N	inactive
NCCN1CCOCC1	inactive
O=C(c1ccccc1)c1cc(Cl)ccc1O	inactive
O=C(O)C(=O)Cc1ccccc1	inactive
NCCc1cnc[nH]1	inactive
CC/C=C1/OC(=O)c2ccccc21	inactive
O=C1c2ccccc2C(=O)c2c(Cl)cccc21	inactive
COC(=O)CCCCCCCC(=O)OC	inactive
OCCN1CCN(CCO)CC1	inactive
CC/C=C\CCCCCO	inactive
O=C(NOCC1CC1)c1ccc(F)c(F)c1Nc1ccc(I)cc1Cl	inactive
c1ccc(-c2nc3ccccc3[nH]2)cc1	inactive
CC(=O)Nc1cccc(N)c1	inactive
COc1ccc(C2CNC(=O)C2)cc1OC1CCCC1 (stereo unspecified)	inactive
